{
  "source": "PubChem BioAssay",
  "note": "Active and inactive are the calls of the source.",
  "data": [
    {"assay": "growth of efflux-deficient E. coli DRC39 – strain DRC39, OD650, 48 h, E. coli filamentation inducers, primary screen (AID 1179);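 note: screen aims at cell division blockers that make cells filament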", "settings": "E. coli DRC39 delta-acrAB growth, higher = more signal, called active from +8 up or from −8 down", "values": [
      {"smiles": "O=C1N(CCS(=O)(=O)c2ccccc2)Cc2ccccc2[C@@H]2OC(c3ccc(OCCCO)cc3)=N[C@]12CCS(=O)(=O)c1ccccc1", "z-score": "0.31 (inactive)"},
      {"smiles": "CCOC(=O)C[C@H]1[C@H](OC(=O)c2cc3ccccc3oc2=O)[C@@H](NC(=O)c2ccc3ccccc3c2)c2cc(OCCCO)ccc2N1C(=O)Cc1ccc(OC)cc1", "z-score": "-0.224 (inactive)"},
      {"smiles": "CC(C)OC(=O)CC(=O)CC(O)c1ccc([N+](=O)[O-])cc1", "note": "(stereo unspecified)", "z-score": "0.0547 (inactive)"},
      {"smiles": "CO[C@H]1O[C@H](CO)[C@@H](OC(=O)CCc2ccccc2)[C@H](OC(=O)c2cc3ccccc3[nH]2)[C@H]1OC(=O)c1cc2ccccc2[nH]1", "z-score": "1.2 (inactive)"},
      {"smiles": "C=CCNC(=O)[C@@H]1[C@H]2C(=O)O[C@H](c3ccccc3)[C@H](c3ccccc3)N2[C@H](c2ccc(OCCO)cc2)[C@@]12C(=O)N(C(=O)OCCOC)c1ccc(C#CCCO)cc12", "z-score": "0.298 (inactive)"},
      {"smiles": "COCCOC(=O)N1C(=O)[C@@]2(c3cc(C#CCCO)ccc31)[C@H](C(=O)N1CCCCCCC1)[C@H]1C(=O)O[C@H](c3ccccc3)[C@H](c3ccccc3)N1[C@@H]2c1ccccc1OCCO", "z-score": "-0.359 (inactive)"},
      {"smiles": "COC(=O)[C@@]1(Cc2ccc(F)cc2)[C@H]2c3cc(C(=O)N4CCCC4)n(C)c3C[C@H]2CN1C(=O)c1ccccc1", "z-score": "-0.482 (inactive)"},
      {"smiles": "COC(=O)[C@@]1(Cc2ccc(F)cc2)[C@H]2c3cc(C(=O)N(C)C)n(Cc4ccc(O)c(OC)c4)c3C[C@H]2CN1C(=O)c1ccccc1", "z-score": "-1.35 (inactive)"},
      {"smiles": "C=CCC(OC(C)=O)[C@@H]1[C@@H](N(Cc2ccc(-c3cccc(C(F)(F)F)c3)o2)C(=O)c2ccc(C)cc2)c2cc(OCCCO)ccc2N1C(=O)Cc1ccc(OC)cc1", "note": "(stereo partly specified)", "z-score": "1.11 (inactive)"},
      {"smiles": "CN(C)CCCCNC(=O)[C@H]1C[C@H]2C(=O)N[C@@H](CCCC[N+](C)(C)C)C(=O)N2[C@H]1c1ccc(O)cc1", "z-score": "0.56 (inactive)"},
      {"smiles": "CCOC(=O)C1=C[C@@H](c2ccccc2)N(S(=O)(=O)c2ccc(C)cc2)[C@H]1c1ccccc1", "z-score": "-0.605 (inactive)"},
      {"smiles": "C=CC[C@H](OC(=O)Nc1ccc(SC)cc1)c1ccc(OCCO)cc1", "z-score": "-0.254 (inactive)"},
      {"smiles": "O=C(O)[C@H]1C[C@H]2C(=O)N[C@@H](Cc3ccccc3)C(=O)N2[C@H]1c1cccc(OCCO)c1", "z-score": "0.214 (inactive)"},
      {"smiles": "CN(C)C(=O)[C@]1(CCS(=O)(=O)c2ccccc2)N=C(c2ccc(OCCCO)cc2)O[C@@H]1c1ccccc1", "z-score": "-0.0986 (inactive)"},
      {"smiles": "CCOC(=O)C1=C[C@@H](C(C)(C)C)N(S(=O)(=O)c2ccc(C)cc2)[C@H]1c1ccc(C)cc1", "z-score": "-0.823 (inactive)"}
    ]},
    {"assay": "viability profiling in RPMI8226 myeloma cells – cell-based, resazurin fluorescence, basal, 24 h, PK04 Diversity Set, profiling panel (AID 1180);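 note: RPMI8826 multiple myeloma cell line at 5000 cells per well; test concentration not given here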", "settings": "higher = more signal", "values": [
      {"smiles": "[N-]=[N+]=Nc1ccccc1C[C@]1(C(=O)NCc2ccccc2)COC(c2ccc(OCCCO)cc2)=N1", "z-score": -4.83},
      {"smiles": "C=CCNC(=O)[C@H]1[C@@H]2C(=O)O[C@@H](c3ccccc3)[C@@H](c3ccccc3)N2[C@@H](c2ccc(OCCO)cc2)[C@]12C(=O)Nc1ccc(C#CCNC(N)=O)cc12", "z-score": 0.687},
      {"smiles": "CCOC(=O)C[C@H]1[C@H](OC(=O)c2ccccc2-c2ccccc2)[C@@H](NC(=O)c2ccc3ccccc3n2)c2cc(OCCCO)ccc2N1C(=O)c1ccccc1", "z-score": 0.303},
      {"smiles": "C[C@@H]1ON(c2ccc(I)cc2)[C@H](c2ccc(OC(=O)OC(C)(C)C)cc2)[C@H]1C(=O)N1C(=O)OC[C@H]1Cc1ccccc1", "z-score": 1.87},
      {"smiles": "CN1C(=O)[C@@H]2[C@@H](CC(COc3ccccc3)=C([C@H](O)CCc3ccccc3)[C@@H]2CO)C1=O", "z-score": 0.685},
      {"smiles": "NC(=O)N1C(=O)C2C(C1=O)C1C=C(CCCO)C2C(C2CC2)N1Cc1cccc(OC(F)(F)F)c1", "note": "(stereo unspecified)", "z-score": -0.762},
      {"smiles": "O=C(N1CCOCC1)[C@@]1(CCS(=O)(=O)c2ccccc2)N=C(c2ccc(OCCCO)cc2)O[C@H]1c1ccccc1", "z-score": -1.09},
      {"smiles": "C=C(COC)C(=O)CC[C@H](OC(C)=O)c1ccc(OCCO)cc1", "z-score": -0.873},
      {"smiles": "COc1ccc(C(O)C2C=CC3C(=O)N(c4ccccc4)C(=O)C3N2Nc2ccccc2)cc1", "note": "(stereo unspecified)", "z-score": -0.841},
      {"smiles": "O=C1C2C=CC(C(O)C=Cc3ccc([N+](=O)[O-])cc3)N(Nc3ccccc3)C2C(=O)N1c1ccccc1", "note": "(stereo unspecified)", "z-score": 0.185},
      {"smiles": "CCN(CC)c1ccc(N2CC=CC34O[C@@H]5C=CCCOC(=O)C5[C@H]3C(=O)N(CCO)[C@@H]4C2=O)cc1", "note": "(stereo partly specified)", "z-score": 0.553},
      {"smiles": "CN1C=C(C(=O)OCCS(C)(=O)=O)C(C(=O)OCCS(C)(=O)=O)=CC(c2ccc(CO)cc2)=CC1c1cccs1", "note": "(stereo unspecified)", "z-score": 0.0779},
      {"smiles": "C=C(C)C1CCC(C(O)C2C=CC3C(=O)N(C)C(=O)C3N2Nc2cc(OC)c(OC)c(OC)c2)CC1", "note": "(stereo unspecified)", "z-score": -1.27},
      {"smiles": "O=C1NC(=O)C2C1C=CC(C(O)c1ccccn1)N2Nc1ccc(Cl)cc1Cl", "note": "(stereo unspecified)", "z-score": -1.82},
      {"smiles": "CCCCC=C[C@@H](NC(=O)c1ccccc1)c1ccccc1", "z-score": -0.321},
      {"smiles": "C=C(C(=O)CC[C@H](OC(=O)c1ccccc1-c1ccccc1C(=O)O)c1ccccc1OCCO)C(C)C", "z-score": -0.268},
      {"smiles": "COCCOC(=O)N1C(=O)[C@@]2(c3cc(C#CCC(C(=O)OC)C(=O)OC)ccc31)[C@H](c1ccc(O)cc1)N1[C@H](c3ccccc3)[C@H](c3ccccc3)OC(=O)[C@H]1[C@@H]2C(=O)NC[C@H](O)c1ccccc1", "z-score": -2.51},
      {"smiles": "[N-]=[N+]=NCc1ccccc1[C@@H]1OC(c2ccc(OCCCO)cc2)=N[C@]1(Cc1ccccc1N=[N+]=[N-])C(=O)NCCN1CCOCC1", "z-score": -0.846},
      {"smiles": "CN1C(=O)C2C=CC(C(O)c3ccc(I)cc3)N(Nc3ccccc3)C2C1=O", "note": "(stereo unspecified)", "z-score": -1.37},
      {"smiles": "[N-]=[N+]=NCc1ccccc1[C@@H]1OC(c2ccc(OCCCO)cc2)=N[C@]1(Cc1ccccc1)C(=O)NCCN1CCOCC1", "z-score": -0.0015},
      {"smiles": "CC1(C)C(=O)C(c2ccccc2)=C2CN3C(=O)N(CCc4ccccc4)C(=O)C3(Cc3ccc(C(F)(F)F)cc3)C=C21", "note": "(stereo unspecified)", "z-score": -1.03},
      {"smiles": "O=C1N(CCS(=O)(=O)c2ccccc2)Cc2ccccc2[C@@H]2OC(c3ccc(OCCCO)cc3)=N[C@]12CCS(=O)(=O)c1ccccc1", "z-score": -0.458},
      {"smiles": "CCOC(=O)C[C@H]1[C@H](OC(=O)c2cc3ccccc3oc2=O)[C@@H](NC(=O)c2ccc3ccccc3c2)c2cc(OCCCO)ccc2N1C(=O)Cc1ccc(OC)cc1", "z-score": -0.137},
      {"smiles": "CC(C)OC(=O)CC(=O)CC(O)c1ccc([N+](=O)[O-])cc1", "note": "(stereo unspecified)", "z-score": -0.0948},
      {"smiles": "CO[C@H]1O[C@H](CO)[C@@H](OC(=O)CCc2ccccc2)[C@H](OC(=O)c2cc3ccccc3[nH]2)[C@H]1OC(=O)c1cc2ccccc2[nH]1", "z-score": -2.49},
      {"smiles": "C=CCNC(=O)[C@@H]1[C@H]2C(=O)O[C@H](c3ccccc3)[C@H](c3ccccc3)N2[C@H](c2ccc(OCCO)cc2)[C@@]12C(=O)N(C(=O)OCCOC)c1ccc(C#CCCO)cc12", "z-score": 1.04},
      {"smiles": "COCCOC(=O)N1C(=O)[C@@]2(c3cc(C#CCCO)ccc31)[C@H](C(=O)N1CCCCCCC1)[C@H]1C(=O)O[C@H](c3ccccc3)[C@H](c3ccccc3)N1[C@@H]2c1ccccc1OCCO", "z-score": 0.3},
      {"smiles": "COC(=O)[C@@]1(Cc2ccc(F)cc2)[C@H]2c3cc(C(=O)N4CCCC4)n(C)c3C[C@H]2CN1C(=O)c1ccccc1", "z-score": -0.069},
      {"smiles": "COC(=O)[C@@]1(Cc2ccc(F)cc2)[C@H]2c3cc(C(=O)N(C)C)n(Cc4ccc(O)c(OC)c4)c3C[C@H]2CN1C(=O)c1ccccc1", "z-score": -0.997},
      {"smiles": "C=CCC(OC(C)=O)[C@@H]1[C@@H](N(Cc2ccc(-c3cccc(C(F)(F)F)c3)o2)C(=O)c2ccc(C)cc2)c2cc(OCCCO)ccc2N1C(=O)Cc1ccc(OC)cc1", "note": "(stereo partly specified)", "z-score": 1.11},
      {"smiles": "CN(C)CCCCNC(=O)[C@H]1C[C@H]2C(=O)N[C@@H](CCCC[N+](C)(C)C)C(=O)N2[C@H]1c1ccc(O)cc1", "z-score": 0.643},
      {"smiles": "CCOC(=O)C1=C[C@@H](c2ccccc2)N(S(=O)(=O)c2ccc(C)cc2)[C@H]1c1ccccc1", "z-score": -0.549},
      {"smiles": "C=CC[C@H](OC(=O)Nc1ccc(SC)cc1)c1ccc(OCCO)cc1", "z-score": 0.194},
      {"smiles": "O=C(O)[C@H]1C[C@H]2C(=O)N[C@@H](Cc3ccccc3)C(=O)N2[C@H]1c1cccc(OCCO)c1", "z-score": 0.889},
      {"smiles": "CN(C)C(=O)[C@]1(CCS(=O)(=O)c2ccccc2)N=C(c2ccc(OCCCO)cc2)O[C@@H]1c1ccccc1", "z-score": -0.155},
      {"smiles": "CCOC(=O)C1=C[C@@H](C(C)(C)C)N(S(=O)(=O)c2ccc(C)cc2)[C@H]1c1ccc(C)cc1", "z-score": -2.18}
    ]}
  ]
}
